Targets with a hit are over-represented here; the source holds about 7,900 in all. About 0.6% of all pairs of compound and target were hits.
Compound: CC[C@H](C)[C@@H](C(=O)N[C@@H]([C@@H](C)O)C(=O)N[C@@H](CC(C)C)C(=O)[C@]1(CO1)C)NC(=O)[C@H]([C@@H](C)CC)N(C)C(=O)C [epoxomicin]
Assay: log2 fold change, soluble protein after heating vs DMSO (PISA); higher = thermal stabilisation; K562 cells, 10 uM, 30 min; active = over 0.2 and 3.5 SD of the protein, either way, in both replicates (recomputed)
Method in brief: (§1)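 Soluble protein was defined as the supernatant after 21,000xg for 90 min. It came from K562 cells at 2×10^6 cells/mL given 10 μM compound for 30 min, heated in aliquots for 3 min across 48°C-58°C, pooled, and extracted in PBS with 0.5% NP-40 at 4°C, and was quantified by TMTpro 16plex LC-MS/MS with equalised channel sums. Thermal stability against control samples, from duplicates, is reported as log2 fold change.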

Sequence of UniProt P23276 (P23276 whole entry, looked up): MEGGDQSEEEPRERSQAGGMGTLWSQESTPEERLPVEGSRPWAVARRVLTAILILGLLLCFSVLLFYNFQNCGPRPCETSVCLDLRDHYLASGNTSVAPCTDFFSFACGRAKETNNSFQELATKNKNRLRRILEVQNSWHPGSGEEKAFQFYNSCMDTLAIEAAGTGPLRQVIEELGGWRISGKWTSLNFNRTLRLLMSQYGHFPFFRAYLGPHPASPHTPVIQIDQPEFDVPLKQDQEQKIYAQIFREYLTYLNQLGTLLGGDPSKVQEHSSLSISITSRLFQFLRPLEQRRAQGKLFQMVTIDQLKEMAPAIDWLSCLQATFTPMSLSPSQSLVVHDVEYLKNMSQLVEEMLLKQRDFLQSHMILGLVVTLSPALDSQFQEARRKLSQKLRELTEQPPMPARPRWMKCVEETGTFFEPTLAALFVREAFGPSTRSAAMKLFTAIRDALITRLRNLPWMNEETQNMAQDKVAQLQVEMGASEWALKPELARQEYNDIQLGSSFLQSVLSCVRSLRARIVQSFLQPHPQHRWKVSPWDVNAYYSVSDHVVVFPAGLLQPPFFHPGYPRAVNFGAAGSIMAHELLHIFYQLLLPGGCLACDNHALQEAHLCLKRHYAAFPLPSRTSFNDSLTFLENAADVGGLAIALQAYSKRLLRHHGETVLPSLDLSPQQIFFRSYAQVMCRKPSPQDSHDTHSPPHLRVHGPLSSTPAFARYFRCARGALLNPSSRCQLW
Sequence of UniProt Q8N108 (Q8N108 whole entry, looked up): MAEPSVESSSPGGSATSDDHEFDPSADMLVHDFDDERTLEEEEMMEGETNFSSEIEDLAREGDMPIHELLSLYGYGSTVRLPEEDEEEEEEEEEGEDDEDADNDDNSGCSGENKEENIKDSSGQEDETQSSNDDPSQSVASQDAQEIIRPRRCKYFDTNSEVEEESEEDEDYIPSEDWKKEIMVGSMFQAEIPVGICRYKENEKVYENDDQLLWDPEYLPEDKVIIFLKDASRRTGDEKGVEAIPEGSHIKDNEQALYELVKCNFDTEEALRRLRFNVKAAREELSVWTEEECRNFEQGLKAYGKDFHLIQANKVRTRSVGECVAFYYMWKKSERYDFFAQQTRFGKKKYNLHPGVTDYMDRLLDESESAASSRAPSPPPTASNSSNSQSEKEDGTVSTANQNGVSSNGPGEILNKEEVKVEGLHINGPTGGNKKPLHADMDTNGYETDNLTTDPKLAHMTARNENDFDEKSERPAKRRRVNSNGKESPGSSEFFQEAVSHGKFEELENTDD
Sequence of UniProt A8MWY0 (A8MWY0 whole entry, looked up): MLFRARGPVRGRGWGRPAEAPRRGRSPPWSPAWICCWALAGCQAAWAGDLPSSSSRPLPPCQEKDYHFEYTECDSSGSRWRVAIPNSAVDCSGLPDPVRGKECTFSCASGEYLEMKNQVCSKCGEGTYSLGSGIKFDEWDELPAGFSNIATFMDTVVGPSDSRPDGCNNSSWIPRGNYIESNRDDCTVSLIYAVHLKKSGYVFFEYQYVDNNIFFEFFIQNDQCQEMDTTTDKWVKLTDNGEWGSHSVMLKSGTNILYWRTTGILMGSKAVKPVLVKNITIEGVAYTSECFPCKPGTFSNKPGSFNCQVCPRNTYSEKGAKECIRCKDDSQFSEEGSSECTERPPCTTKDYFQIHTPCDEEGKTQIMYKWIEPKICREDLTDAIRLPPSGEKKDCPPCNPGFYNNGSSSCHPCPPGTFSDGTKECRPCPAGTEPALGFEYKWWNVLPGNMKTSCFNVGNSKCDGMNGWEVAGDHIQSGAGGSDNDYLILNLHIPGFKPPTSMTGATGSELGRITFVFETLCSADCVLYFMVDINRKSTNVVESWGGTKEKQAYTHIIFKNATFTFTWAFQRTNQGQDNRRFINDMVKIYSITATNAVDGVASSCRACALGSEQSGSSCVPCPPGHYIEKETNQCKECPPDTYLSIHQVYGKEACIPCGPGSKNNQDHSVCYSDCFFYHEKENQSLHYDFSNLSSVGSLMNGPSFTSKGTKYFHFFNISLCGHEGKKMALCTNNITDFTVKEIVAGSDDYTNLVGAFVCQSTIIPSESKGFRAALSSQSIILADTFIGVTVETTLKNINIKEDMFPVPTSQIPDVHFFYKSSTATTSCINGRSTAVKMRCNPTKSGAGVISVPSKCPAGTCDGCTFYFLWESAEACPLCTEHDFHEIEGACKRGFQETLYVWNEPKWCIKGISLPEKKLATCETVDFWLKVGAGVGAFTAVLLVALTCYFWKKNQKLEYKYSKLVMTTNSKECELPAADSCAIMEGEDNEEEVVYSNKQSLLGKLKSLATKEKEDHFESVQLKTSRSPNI
Sequence of UniProt Q9GZY8 (Q9GZY8 whole entry, looked up): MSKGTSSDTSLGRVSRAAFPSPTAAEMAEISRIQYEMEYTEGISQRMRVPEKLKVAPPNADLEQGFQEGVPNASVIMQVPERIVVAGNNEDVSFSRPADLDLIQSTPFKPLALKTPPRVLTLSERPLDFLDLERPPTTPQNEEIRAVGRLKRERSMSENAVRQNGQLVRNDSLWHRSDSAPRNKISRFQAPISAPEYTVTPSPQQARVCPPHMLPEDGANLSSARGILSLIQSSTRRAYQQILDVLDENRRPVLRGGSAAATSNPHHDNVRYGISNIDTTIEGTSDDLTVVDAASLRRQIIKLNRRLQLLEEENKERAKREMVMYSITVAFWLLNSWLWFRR
Sequence of UniProt Q14681 (Q14681 whole entry, looked up): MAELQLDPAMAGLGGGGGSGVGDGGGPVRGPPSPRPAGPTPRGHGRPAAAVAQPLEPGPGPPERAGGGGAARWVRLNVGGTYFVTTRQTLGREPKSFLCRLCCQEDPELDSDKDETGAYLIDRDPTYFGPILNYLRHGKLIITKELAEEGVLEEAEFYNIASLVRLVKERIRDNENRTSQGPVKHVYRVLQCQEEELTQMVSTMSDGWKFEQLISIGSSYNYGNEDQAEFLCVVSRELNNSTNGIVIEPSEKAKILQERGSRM
Sequence of UniProt Q9UHB6 (Q9UHB6 whole entry, looked up): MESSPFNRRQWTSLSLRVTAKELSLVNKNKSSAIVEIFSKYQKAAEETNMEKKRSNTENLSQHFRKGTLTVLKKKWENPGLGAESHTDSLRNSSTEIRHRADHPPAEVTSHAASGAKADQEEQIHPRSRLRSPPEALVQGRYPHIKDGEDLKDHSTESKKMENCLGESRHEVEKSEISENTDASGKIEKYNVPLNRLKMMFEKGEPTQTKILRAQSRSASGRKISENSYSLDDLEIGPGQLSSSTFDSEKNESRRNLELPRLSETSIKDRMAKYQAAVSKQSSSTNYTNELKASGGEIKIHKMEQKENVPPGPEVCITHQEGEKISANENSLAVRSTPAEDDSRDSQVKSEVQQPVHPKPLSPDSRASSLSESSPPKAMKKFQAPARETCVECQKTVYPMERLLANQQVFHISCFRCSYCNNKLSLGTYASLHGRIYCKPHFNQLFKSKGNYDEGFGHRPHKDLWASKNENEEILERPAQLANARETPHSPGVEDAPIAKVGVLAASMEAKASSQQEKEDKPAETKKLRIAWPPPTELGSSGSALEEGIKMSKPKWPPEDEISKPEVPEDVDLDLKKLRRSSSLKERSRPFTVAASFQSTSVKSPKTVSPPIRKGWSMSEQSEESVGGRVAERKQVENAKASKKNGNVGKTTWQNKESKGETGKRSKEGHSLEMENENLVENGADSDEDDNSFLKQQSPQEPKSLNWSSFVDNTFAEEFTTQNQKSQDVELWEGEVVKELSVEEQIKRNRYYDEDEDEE
Sequence of UniProt Q8IWA4 (Q8IWA4 whole entry, looked up): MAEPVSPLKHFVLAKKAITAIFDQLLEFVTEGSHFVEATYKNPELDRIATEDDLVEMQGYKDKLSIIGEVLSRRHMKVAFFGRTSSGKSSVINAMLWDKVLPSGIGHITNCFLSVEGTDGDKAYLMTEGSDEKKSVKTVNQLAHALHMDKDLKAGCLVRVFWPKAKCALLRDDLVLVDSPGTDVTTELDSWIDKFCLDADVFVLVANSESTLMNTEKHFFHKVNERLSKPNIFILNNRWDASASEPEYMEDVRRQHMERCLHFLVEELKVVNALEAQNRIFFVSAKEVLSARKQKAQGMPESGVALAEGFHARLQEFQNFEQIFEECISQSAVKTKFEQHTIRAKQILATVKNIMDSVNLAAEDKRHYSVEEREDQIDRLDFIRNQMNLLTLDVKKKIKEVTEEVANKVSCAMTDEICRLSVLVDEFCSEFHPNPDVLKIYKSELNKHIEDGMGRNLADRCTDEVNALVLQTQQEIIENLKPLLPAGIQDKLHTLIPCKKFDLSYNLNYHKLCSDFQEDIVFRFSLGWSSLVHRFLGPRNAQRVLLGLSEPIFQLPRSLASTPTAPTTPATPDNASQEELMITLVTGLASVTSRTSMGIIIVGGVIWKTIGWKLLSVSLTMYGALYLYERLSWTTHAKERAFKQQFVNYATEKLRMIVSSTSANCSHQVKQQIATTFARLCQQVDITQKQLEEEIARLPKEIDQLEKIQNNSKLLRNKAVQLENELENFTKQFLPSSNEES
Sequence of UniProt A1L0T0 (A1L0T0 whole entry, looked up): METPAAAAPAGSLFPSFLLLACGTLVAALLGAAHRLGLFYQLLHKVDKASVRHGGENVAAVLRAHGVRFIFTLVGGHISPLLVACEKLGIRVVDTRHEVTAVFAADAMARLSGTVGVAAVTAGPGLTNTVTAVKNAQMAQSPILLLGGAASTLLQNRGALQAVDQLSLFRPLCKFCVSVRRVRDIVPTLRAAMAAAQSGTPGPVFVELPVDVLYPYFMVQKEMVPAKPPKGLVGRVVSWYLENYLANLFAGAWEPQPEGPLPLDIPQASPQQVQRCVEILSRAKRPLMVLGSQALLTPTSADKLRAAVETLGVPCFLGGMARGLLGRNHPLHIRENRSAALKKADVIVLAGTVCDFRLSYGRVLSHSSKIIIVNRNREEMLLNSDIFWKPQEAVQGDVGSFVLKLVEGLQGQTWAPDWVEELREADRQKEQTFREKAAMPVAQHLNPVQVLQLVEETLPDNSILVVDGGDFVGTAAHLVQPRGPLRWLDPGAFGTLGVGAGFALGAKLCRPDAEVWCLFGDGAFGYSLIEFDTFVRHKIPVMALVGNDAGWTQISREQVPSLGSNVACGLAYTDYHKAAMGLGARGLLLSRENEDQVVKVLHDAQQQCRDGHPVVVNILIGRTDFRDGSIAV

log2 fold change, inactive:
KIAA1324L (UniProt A8MWY0) 0.015
MIER1 isoform 12 (UniProt Q8N108) 0.02
MIA2 (UniProt Q96PC5) 0.037
LIMA1 isoform 4 (UniProt Q9UHB6) 0.003
METTL18 (UniProt O95568) -0.058
KIF21A isoform 4 (UniProt Q7Z4S6) 0.066
LUC7L (UniProt Q9NQ29) -0.052
KEL (UniProt P23276) 0.063
LEO1 (UniProt Q8WVC0) -0.001
LARP4 isoform 4 (UniProt Q71RC2) -0.107
MFF (UniProt Q9GZY8) 0.037
MFN1 (UniProt Q8IWA4) 0.079
MCL1 (UniProt Q07820) 0.308
LYN (UniProt P07948) 0.039
ILVBL (UniProt A1L0T0) 0.069
KCTD2 (UniProt Q14681) -0.052

Compound: CCn1c(C(=O)N(C2CC2)C2CC2)cc2c3c(ncn3C)c(Nc3cc(C)n(C)n3)nc21
Assay: as above
Method in brief: as §1

log2 fold change, inactive:
IWS1 (UniProt Q96ST2) -0.14
LUC7L2 (UniProt Q9Y383) 0.003
MARK3 (UniProt P27448) -0.03
MIEF1 (UniProt L0R8F8) 0.017
KIF11 (UniProt P52732) -0.076
LPIN3 isoform 2 (UniProt Q9BQK8) -0.048
INPP5B (UniProt P32019) -0.029
LNPEP (UniProt Q9UIQ6) 0.016
KDM1A isoform 2 (UniProt O60341) -0.053
IPO13 (UniProt O94829) 0.015
MIEF1 (UniProt Q9NQG6) 0.019
KDELR2 (UniProt P33947) -0.031
KTN1 (UniProt Q86UP2) 0.091
KHDRBS1 (UniProt Q07666) 0.016
KSR1 (UniProt Q8IVT5) 0.002
LUC7L3 (UniProt O95232) -0.025
LAMP2 (UniProt P13473) -0.009
MED1 (UniProt Q15648) -0.001
MICU2 (UniProt Q8IYU8) 0.005
ILK (UniProt Q13418) -0.037
KIF13A (UniProt Q9H1H9) -0.05
KIF3A (UniProt Q9Y496) -0.004
KDM5D isoform 3 (UniProt Q9BY66) -0.01
KIAA1324L (UniProt A8MWY0) 0.011
MIER1 isoform 12 (UniProt Q8N108) -0.039
MIA2 (UniProt Q96PC5) -0.009
LIMA1 isoform 4 (UniProt Q9UHB6) -0.015
METTL18 (UniProt O95568) 0.08
KIF21A isoform 4 (UniProt Q7Z4S6) -0.037
LUC7L (UniProt Q9NQ29) 0.048
KEL (UniProt P23276) 0.033
LEO1 (UniProt Q8WVC0) -0.007
LARP4 isoform 4 (UniProt Q71RC2) 0.005
MFF (UniProt Q9GZY8) 0
MFN1 (UniProt Q8IWA4) 0.015
MCL1 (UniProt Q07820) 0.213
LYN (UniProt P07948) 0.037
ILVBL (UniProt A1L0T0) 0.006
KCTD2 (UniProt Q14681) 0.007
